About 940 (45%) of roughly 2,100 compounds were called active. Another 48% or so got no clear call; they are omitted. So high a share suggests a set chosen from earlier hits. The list shows a part of the results. Unmarked numbers belong to inactive results. Calls come from the whole dose curve; as a rule, active = well fitted inhibition curve with a large enough effect; inconclusive = small, poorly fitted or top-dose-only effect; inactive = no such curve, though single readings can be large or run the other way.
Potency is the fitted concentration of half-maximal effect.

The test can be described thus: Confirmatory qHTS for Inhibitors of ATXN expression.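 For activity change, negative = inhibition: 0% = DMSO vehicle wells and -100% = medium-only wells without cells.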 Note: nearly all actives have a fitted effect of over 65% in size. The conditions noted are these: ATXN2-luciferase reporter cells, luminescence, 24 h; series mostly up to 11.5 µM; activity change, negative = inhibition: at the top concentration. The method, boiled down: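 A titration, incubated 24 h with reporter cells expressing ATXN2-luciferase. Luminescence (SteadyGlo) gives ATXN2 expression, multiplexed GF-AFC fluorescence gives viability; normalised to DMSO and medium-only wells.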
A general note: Quantitative high-throughput screening tests each substance at several concentrations.
On to `CCCCC(=O)NC(c1ccc(OC)c(OC)c1)c1ccc2cccnc2c1O` (configuration not stated), for which the Potency was 2.82 µM (active). On to `O=c1nc(N/N=C/c2ccccn2)cn[nH]1`, for which the Potency is 28.2 µM (active). As to `O=C(Nc1nc(-c2ccccn2)cs1)c1ccco1`, the Potency was 4.47 µM (active). As for `O=C(CNS(=O)(=O)c1ccc([N+](=O)[O-])cc1)N/N=C/c1ccc(O)cc1O`, the Potency was 3.16 µM (active). As for `c1ccc2c(c1)c1c(c3ccccc32)CN2CCCC2C1` (configuration not stated), the “activity change, negative = inhibition” value was -29.2% [at 57.5 µM].

In the case of `O=C(N/N=C\c1c(O)ccc2ccccc12)c1ccc(Cn2cccn2)o1`, the Potency is 0.708 µM (active). With `COc1ccccc1-c1cc2nc(-c3ccccc3)cc(N3CCN(C(=O)c4ccoc4)CC3)n2n1`, the Potency is 12.6 µM (active). `O=C(N/N=C/c1cc([N+](=O)[O-])ccc1O)c1cc(-c2ccccc2)nc2ccccc12`: the Potency was 3.16 µM (active). Consider `Cc1c(Cl)cccc1NC(=O)N1CCCN(c2nc(-c3ccccc3)ns2)CC1`, for which the Potency was 10 µM (active). On the same count and under the same terms, the value for `Cc1ccc2c(c1)N(C)/C(=C/c1cccc[n+]1C)S2` was 4.47 µM (active); that for `CCN(CC)S(=O)(=O)c1cccc(NC(=O)Nc2cccc(C(F)(F)F)c2)c1` was 1.78 µM (active). With `Cc1nc(-c2ccc(C(F)(F)F)cc2)sc1C(=O)NN`, the Potency is 14.1 µM (active).

Consider `CCOC(=O)c1ccc(NC(=O)c2nc[nH]c2C(=O)N[C@H](C)c2ccccc2)cc1`, for which the “activity change, negative = inhibition” value is -16.6%. Take `COc1ccccc1CNc1nc(NCc2cccc(OC)c2OC)c2sccc2n1`: the Potency was 25.1 µM (active). For the compound `COc1cccc(N2CCN(c3nc(-c4ccccc4C)cc(=O)[nH]3)CC2)c1`, the Potency is 0.398 µM (active).

For `NS(=O)(=O)c1ccc(CCNC(=O)COC(=O)/C=C/c2cc(Br)ccc2F)cc1`, the “activity change, negative = inhibition” value was -3.85%. As to `O=C(NCCc1csc(-c2cccnc2)n1)c1cccc(Cl)c1`, the “activity change, negative = inhibition” value is -25.2% [at 57.5 µM]. Consider `NNC(=O)c1sc2cc(C(F)(F)F)cnc2c1-c1cccs1`, for which the Potency is 28.2 µM (active).

Take `COc1ccccc1NS(=O)(=O)c1cccc(C(=O)N/N=C/c2ccc([N+](=O)[O-])o2)c1`: the Potency is 11.2 µM (active). For the compound `CN(C)S(=O)(=O)c1cccc(N2C(=O)CC3(CCCCC3)CC2=O)c1`, the “activity change, negative = inhibition” value is -3.73%. In the case of `CC(CCc1ccccc1)NC(=O)c1ccc(C(=O)NC(C)CCc2ccccc2)cc1` (configuration not stated), the Potency is 1.58 µM (active). For `Cc1onc(-c2c(Cl)cccc2Cl)c1C(=O)N/N=C(\N)COc1ccc(Cl)cc1`, the Potency was 2.51 µM (active). `C=CCn1cnc2c(c1=O)c1nc3ccccc3nc1n2/N=C/c1cc(OC)c(OC)c(OC)c1`: the Potency is 14.1 µM (active).

Consider `CCN(CC)S(=O)(=O)c1ccc(N/N=C/c2cc(OC)ccc2O)nc1`, for which the Potency is 0.794 µM (active).

As for `CCOc1ccc(/C=C/[N+](=O)[O-])c2ccccc12`, the Potency is 15.8 µM (active). Regarding `CCCC(=O)NC(c1ccc(OC)c(OC)c1)c1cc(Cl)c2cccnc2c1O` (configuration not stated), the Potency was 2.51 µM (active).

In the case of `COc1ccc(C(=O)NCC(=O)N/N=C/c2ccc([N+](=O)[O-])s2)cc1OC`, the Potency was 10 µM (active). Regarding `O=C(Nc1ccc(CN2CCCCC2)cc1)Nc1ccc(Br)cc1Cl`, the Potency is 25.1 µM (active). With `O=C(N/N=C/c1ccc([N+](=O)[O-])s1)c1ccccc1Br`, the Potency was 14.1 µM (active).

Consider `CC(C)(C)c1ccc(NC(=O)N2CCCN(c3c(Cl)cncc3Cl)CC2)cc1`, for which the “activity change, negative = inhibition” value was -19.3% [at 57.5 µM].

Consider `Cc1cc(=O)[nH]c(N=N/C(=N/Nc2ccccc2C)c2ccccc2)n1`, for which the Potency was 1.58 µM (active). The same measure, in the same setting: the value for `O=C(CN1C(=O)c2ccccc2S1(=O)=O)c1ccc(Cl)cc1Cl` was 0.891 µM (active); that for `COc1ccc(C(=O)Nn2c(SCC(=O)c3ccccc3)nc3ccccc3c2=O)cc1` was 15.8 µM (active); that for `Cc1cnc(C(=O)NNC(=O)c2ccc(Br)cc2)cn1` was 25.1 µM (active). In the case of `CC(=O)NC(c1ccco1)c1ccc2cccnc2c1O` (configuration not stated), the Potency was 1.41 µM (active). `COc1ccc(C(NC(=O)c2cccnc2)c2cc(Cl)c3cccnc3c2O)cc1OC` (configuration not stated): the Potency is 2.51 µM (active). As for `O=C(/C=C\c1ccco1)Nc1nc(-c2ccc3ccccc3c2)cs1`, the “activity change, negative = inhibition” value was -1.03%. On to `COc1ccc(C(=O)Nc2nc(-c3ccc(S(=O)(=O)N4CCOCC4)cc3)cs2)cc1`, for which the Potency was 1.78 µM (active). `COc1cccc(NC(=O)CSc2nc3ncc(Br)cc3[nH]2)c1`: the Potency was 3.98 µM (active). With `COc1ccccc1NC(=S)NC(=O)c1ccc(Cn2cc(Br)cn2)cc1`, the “activity change, negative = inhibition” value is -19.7% [at 57.5 µM]. Regarding `COc1cc(/C=C/CN2CCC(C(=O)NC(c3ccc(F)cc3)c3ccc4ccccc4n3)CC2)ccc1OC(C)=O` (configuration not stated), the Potency is 17.8 µM (active). Take `O=[N+]([O-])c1ccc(NC(c2ccccc2)c2ccc3cccnc3c2O)cc1` (configuration not stated): the Potency was 1.26 µM (active). As for `COc1ccc(/C=C2\CN(Cc3ccccc3)C/C(=C\c3ccc(OC)c(O)c3)C2=O)cc1O`, the Potency was 3.98 µM (active). On to `COc1ccc(C(=O)Cn2c(C(=O)/C=C/c3ccccc3)nc3ccccc32)cc1`, for which the Potency is 2.82 µM (active). For `Cc1nnc(SCC(N)=O)n1CC1CCCO1` (configuration not stated), the “activity change, negative = inhibition” value is -15% [at 57.5 µM]. Regarding `Cc1[nH]n(-c2cccc3ccccc23)c(=O)c1/C=N/NC(=O)c1cccc([N+](=O)[O-])c1`, the Potency is 7.94 µM (active).

In the case of `Cc1cc(C)nc(/N=C(\N)Nc2ccc(C(C)C)cc2)n1`, the Potency is 2.24 µM (active). Consider `Clc1ccc(SCc2cc(N3CCOCC3)nc(-c3ccccn3)n2)cc1`, for which the Potency was 5.01 µM (active). Consider `O=C(CSc1n[nH]c(-c2ccccn2)n1)Nc1ccccc1`, for which the Potency was 15.8 µM (active).

With `Cc1nnc(-c2ccccc2)c(=O)n1/N=C/c1c(O)ccc2ccccc12`, the Potency was 10 µM (active).

Turning to `COc1ccc(CNCCC(c2ccc(OC(C)C)cc2)c2ccccc2OC)cc1` (configuration not stated), the Potency was 3.16 µM (active).

Take `CC(C)(CO)NCc1c(OCc2ccc(Cl)cc2)ccc2ccccc12`: the Potency was 14.1 µM (active). `C=CCc1cccc(/C=N/NC(=O)CNc2ccccc2)c1O`: the Potency was 2.82 µM (active). Take `CN(C)CCC(c1ccc(Br)cc1)c1ccccn1` (configuration not stated): the “activity change, negative = inhibition” value was -29.7% [at 57.5 µM].

`c1ccc(CN=C(NCc2ccccc2)NCc2ccccc2)cc1`: the Potency was 28.2 µM (active).

With `O=C(N/N=C/c1cc(Br)cc(Br)c1O)c1ccncc1`, the Potency is 2.82 µM (active). For the compound `N/C(=C\C(=O)c1cc(Cl)ccc1O)C(Cl)(Cl)Cl`, the Potency was 3.16 µM (active). For `O=C(N/N=C/c1c(O)ccc2ccccc12)c1cccc(C(F)(F)F)c1`, the Potency is 1 µM (active). Turning to `O=C(CN1C(=O)c2ccccc2S1(=O)=O)c1ccc(O)c(O)c1`, the “activity change, negative = inhibition” value was -11.2%. `O=C(O)CCn1cc(/C=C/C(=O)c2ccc(Cl)cc2)c(-c2ccc(Br)cc2)n1`: the Potency is 25.1 µM (active).

Turning to `c1cc2c(cc1-c1cnc3n1CCC3)OCCO2`, the Potency was 12.6 µM (active).

Take `CC(=O)Oc1ccc(Nc2ccccc2)cc1`: the “activity change, negative = inhibition” value is -27.7%. For `O=C(COc1ccc(Cl)cc1)N/N=C/c1cccc2cccnc12`, the Potency is 25.1 µM (active). As for `COc1ccc(/C=N/NC(=O)c2nc(-c3ccccc3)n(-c3ccccc3)n2)c(O)c1`, the Potency is 3.98 µM (active). On to `COC(=O)c1ccccc1COc1cccn2c(N(C)Cc3cccs3)c(C)nc12`, for which the Potency was 28.2 µM (active). Regarding `O=C(Nc1nccs1)c1cccc(N2C(=O)c3cccc4c([N+](=O)[O-])ccc(c34)C2=O)c1`, the Potency was 20 µM (active). For the compound `Cc1cc(N/N=C/c2ccc(O)cc2O)nc(-n2nc(C)cc2C)n1`, the Potency is 5.01 µM (active). Turning to `O=C(CSc1nnnn1-c1ccccc1)Nc1nsc(-c2ccccc2)n1`, the “activity change, negative = inhibition” value is -7.49% [at 57.5 µM].

On to `COc1ccc2c(c1)[nH]c1c(=O)n(/N=C/C3C(C)C=C(C)CC3C)c(=O)[nH]c12` (configuration not stated), for which the Potency was 14.1 µM (active). Regarding `CN(C)CCNC(=O)c1ccc(Cl)c2cc3ccccc3nc12`, the Potency was 6.31 µM (active). Take `O=C(CN1c2cccc3cccc(c23)S1(=O)=O)NCc1ccc(Cl)cc1`: the “activity change, negative = inhibition” value was -8.53%. Consider `CCCc1cc(=O)n2[nH]cc(-c3ccc(Cl)cc3)c2n1`, for which the Potency was 2.82 µM (active).

As to `COc1ccccc1N1CCN(c2ccnc3cc(Cl)ccc23)CC1`, the Potency was 12.6 µM (active).

For `O=C(NN=Cc1c(O)ccc2ccccc12)c1ccc2c(c1)OCO2`, the Potency was 2 µM (active). On the same count and under the same terms, the value for `Cc1ccc2c(Cl)cc(Cl)c(O)c2n1` was 5.62 µM (active). Regarding `COc1cccc(CNc2nc3cc(-c4ccc(C(=O)N5CCN(C)CC5)cc4)sc3c(=O)n2C)c1`, the Potency is 28.2 µM (active). Regarding `O=C(NCC1CC1)c1ccc2c(c1)S(=O)(=O)c1cc(Cl)ccc1C2=O`, the “activity change, negative = inhibition” value is -23.7%.

Turning to `Cc1ccc(C(=O)NC(C)CCc2ccccc2)cc1S(=O)(=O)N1CCOCC1` (configuration not stated), the Potency is 15.8 µM (active).

As to `Cc1ccc(C(=O)NCCN2C3=NC[C@@H](Cc4ccccc4)N3C[C@H]2Cc2ccc(O)cc2)cc1Br`, the Potency was 2.82 µM (active).

Take `O=C(O)COc1ccc2oc3ccccc3c2c1`: the “activity change, negative = inhibition” value was -17%.

For `O=C(CN1CCCC1)N/N=C/c1c(O)ccc2ccccc12`, the Potency is 1.78 µM (active).

For the compound `COc1cc(C#Cc2c(-c3cncn3C)n(C)c3ccc(-c4cnc(OC)nc4)cc23)cc(OC)c1`, the Potency was 3.16 µM (active). On the same count and under the same terms, the figure for `Cc1cc(C(=O)N/N=C/c2cc(Br)ccc2OC(=O)c2ccccc2)n[nH]1` is 2.51 µM (active). Regarding `O=S(=O)(c1ccc(Cl)cc1)N1CCN(Cc2ccc(O)c3ncccc23)CC1`, the Potency is 3.55 µM (active). Same read-out and setting: the value for `CCCCOc1ccc(CSC(=N)N)cc1Cl` was 25.1 µM (active); that for `O=C(NNC(=O)c1cnccn1)c1ccc(Cl)c(Cl)c1` was 15.8 µM (active).

For `CC(=O)Nc1ccc(NC2=Nc3ccccc3N3C2=Nc2c(c(C)nn2-c2ccccc2)C3c2ccccc2)cc1` (configuration not stated), the Potency was 1.26 µM (active). Consider `Cc1cc(SCC(=O)NN)c2cc(Br)ccc2n1`, for which the “activity change, negative = inhibition” value is 2.8% [at 57.5 µM].

Turning to `CCC(=O)NC(c1cc(Cl)c2cccnc2c1O)C(C)C` (configuration not stated), the Potency was 2.82 µM (active).

With `CCOc1cc(C=C(C(=O)OC)C(=O)OC)ccc1OCc1ccc([N+](=O)[O-])cc1`, the Potency is 25.1 µM (active). Take `CC(=O)NC(c1ccc2ccccc2c1)c1ccc2cccnc2c1O` (configuration not stated): the Potency was 0.141 µM (active). In the case of `COc1cc(/C=N\NC(=O)CC#N)ccc1OC/C=C/c1ccccc1`, the Potency is 28.2 µM (active).
